From PubChem BioAssay (EPA / NIEHS) come the findings set out here.

Some structures have more than one record in an assay (separate samples or runs), and their calls can disagree. Active and inactive are the calls of the source. The calls were made as follows: active = hit-call score of the fitted dose curve at least 0.9, where 1 is the maximum; inactive = score below 0.9.

Read-out in assay [1]: Interleukin-6 (IL6), IL6 (gene 3569)
The assay can be described thus: BSK_CASM3C_IL6: BioMAP Diversity Plus: CASM3C Assay for Interleukin-6 (IL6) Biomarker Activity for (AID 2283040). To be noted: primary human coronary artery smooth muscle cells; actives raise or lower the signal.

Read-out in assay [2]: Tissue plasminogen activator (tPA), PLAT (gene 5327)
As to the kind of experiment: BSK_BE3C_tPA: BioMAP Diversity Plus: BE3C Assay for Tissue plasminogen activator (tPA) Biomarker Activity (AID 2283041).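 As to outcome: tPA level quantified by ELISA one day after compound addition.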 To be noted: primary human bronchial epithelial cells; actives raise or lower the signal. A digest of the protocol: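 Bidirectional curve fitting relative to DMSO defined activity, with tPA detected by ELISA in chemically treated human bronchial epithelial primary cells at 24 hours.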

Read-out in assay [3]: Interleukin-8 (IL8), CXCL8 (gene 3576)
As to the kind of experiment: BSK_CASM3C_IL8: BioMAP Diversity Plus: CASM3C Assay for Interleukin-8 (IL8) Biomarker Activity (AID 2283042).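 Also: IL-8 protein level quantified by ELISA.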 The conditions noted are these: primary human coronary artery smooth muscle cells; actives raise or lower the signal.

Read-out in assay [4]: Human Leukocyte Antigen - DR isotype (HLADR), HLA-DRA (gene 3122)
The assay can be described thus: BSK_CASM3C_HLADR: BioMAP Diversity Plus: CASM3C Assay for Human Leukocyte Antigen - DR isotype (HLADR) Biomarker Activity (AID 2283043).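 Also: cell-surface HLA-DR protein level quantified by ELISA.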 To be noted: primary human coronary artery smooth muscle cells; actives raise or lower the signal.

Read-out in assay [5]: Macrophage colony-stimulating factor (MCSF), CSF1 (gene 1435)
The assay can be described thus: BSK_CASM3C_MCSF: BioMAP Diversity Plus: CASM3C Assay for Macrophage colony-stimulating factor (MCSF) Biomarker Activity (AID 2283044).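 Also: M-CSF protein amount quantified by ELISA after 24 h exposure.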 The conditions noted are these: primary human coronary artery smooth muscle cells; actives raise or lower the signal.

Read-out in assay [6]: Low-density lipoprotein receptor (LDLR), LDLR (gene 3949)
As to the kind of experiment: BSK_CASM3C_LDLR: BioMAP Diversity Plus: CASM3C Assay for Low-density lipoprotein receptor (LDLR) Biomarker Activity (AID 2283045).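 Also: LDLR protein level on the cell surface quantified by ELISA.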 To be noted: primary human coronary artery smooth muscle cells; actives raise or lower the signal.

Read-out in assay [7]: Monocyte Chemoattractant Protein-1 (MCP1), CCL2 (gene 6347)
As to the kind of experiment: BSK_CASM3C_MCP1: BioMAP Diversity Plus: CASM3C Assay for Monocyte Chemoattractant Protein-1 (MCP1) Biomarker Activity (AID 2283046).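 Also: MCP-1 level quantified by ELISA 24 h after dosing.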 The conditions noted are these: primary human coronary artery smooth muscle cells; actives raise or lower the signal.

A short description of assay [8]: BSK_CASM3C_Proliferation: Cell Proliferation Assessment in the BioMAP Diversity Plus: CASM3C Assay (AID 2283047).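 Also: sulforhodamine B total protein stain as relative cell number at 560 nm; sub-confluent cells exposed 48 h before staining; fitted both ways against DMSO so gain or loss of cell number.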 To be noted: primary human coronary artery smooth muscle cells.
Read-out in assay [9]: Monokine induced gamma interferon (MIG), CXCL9 (gene 4283)
As to the kind of experiment: BSK_CASM3C_MIG: BioMAP Diversity Plus: CASM3C Assay for Monokine induced gamma interferon (MIG) Biomarker Activity (AID 2283048).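 Also: MIG protein level measured by ELISA.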 To be noted: primary human coronary artery smooth muscle cells; actives raise or lower the signal.

Read-out in assay [10]: serum amyloid A (SAA), SAA1 (gene 6288)
As to the kind of experiment: BSK_CASM3C_SAA: BioMAP Diversity Plus: CASM3C Assay for serum amyloid A (SAA) Biomarker Activity (AID 2283049).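 Also: SAA protein level quantified by ELISA.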 The conditions noted are these: primary human coronary artery smooth muscle cells; actives raise or lower the signal.

Usually AC50 stands for the concentration at which the activity in the assay is half-maximal.

With `COP(=S)(OC)Oc1ccc([N+](=O)[O-])cc1`, the outcome in assay [1], in [2], in assay [3], in [4], in assay [5] and in [6] was inactive. For the same compound, the outcome in assay [8], in assay [9] and in [10] was inactive. The AC50 in [7] was 877 nM (active).
Take `CCc1ccc(C(=O)NN(C(=O)c2cc(C)cc(C)c2)C(C)(C)C)cc1`: the outcome in assay [1], in assay [2], in assay [3], in assay [4], in [5] and in [6] was inactive. In addition, the outcome in assay [7], in assay [9] and in [10] was inactive. Also, in assay [8], the AC50 is 22.9 µM (active).
`CC(C)OC(=O)Nc1cccc(Cl)c1`: the result in [1], in [2], in assay [3], in assay [4], in [5] and in [6] was inactive. The result in [7], in assay [8], in assay [9] and in assay [10] was inactive.
For `CCCN(CCOc1c(Cl)cc(Cl)cc1Cl)C(=O)n1ccnc1`, the outcome in assay [1], in assay [2], in [3], in assay [4], in assay [5] and in assay [6] was inactive. For the same compound, the result in assay [7], in assay [9] and in assay [10] was inactive. Further, the AC50 in assay [8] was 26.8 µM (active).
In the case of `Oc1ccc(Cl)cc1Cc1ccccc1`, the AC50 in assay [1] was 30.5 µM (active) [middle of 4 runs]; in assay [2], 29.7 µM (active) [middle of 7 runs]; in assay [3], 31.5 µM (active) [middle of 5 runs]; in [4] it was 31.1 µM (active) [middle of 7 runs]; in assay [5] it was 29.6 µM (active) [middle of 7 runs]; in assay [6], 29.1 µM (active) [middle of 5 runs]. Also, the AC50 in assay [7] is 37.5 µM (active) [middle of 4 runs]; in assay [8] it was 32.2 µM (active) [middle of 7 runs]; in [9], 32.7 µM (active) [middle of 6 runs]; in assay [10], 31.1 µM (active) [middle of 6 runs]. Further, the result in assay [1], in [3], in assay [6] and in assay [9] was inactive.
`O=[N+]([O-])/N=C1\NCCN1Cc1ccc(Cl)nc1`: the result in assay [1], in assay [2], in [3], in assay [4], in [5] and in assay [6] was inactive. Moreover, the result in assay [7], in assay [8], in assay [9] and in assay [10] was inactive.
`CC(C)(C)C(O)/C(=C\c1ccc(Cl)cc1Cl)n1cncn1` (stereo not drawn): the result in [1], in assay [3], in [4], in [5], in assay [6] and in assay [7] was inactive. For the same compound, the outcome in [9] and in assay [10] was inactive. The AC50 in [2] was 8.37 µM (active); in assay [8], 20 µM (active).
`O=C(O)COc1ccc(Cl)cc1Cl`: the outcome in assay [1], in assay [2], in [3], in [4], in [5] and in assay [6] was inactive. Also, the outcome in assay [7], in assay [8], in [9] and in [10] was inactive.
On to `N#CN`, for which the result in [1], in assay [2], in assay [3], in [4], in [5] and in [6] was inactive. The outcome in [7], in assay [8], in [9] and in assay [10] was inactive.
As for `CNC(=O)CSP(=S)(OC)OC`, the outcome in [1], in assay [2], in assay [3], in [4], in assay [5] and in [6] was inactive. In addition, the outcome in [7], in assay [8], in assay [9] and in assay [10] was inactive.
On to `O=C(Nc1ccccc1)Nc1cnns1`, for which the outcome in [1], in assay [2], in assay [3], in assay [4], in assay [5] and in assay [6] was inactive. Moreover, the result in assay [7], in [8], in assay [9] and in assay [10] was inactive.
Regarding `O=[N+]([O-])c1c(Cl)c(Cl)c(Cl)c(Cl)c1Cl`, the outcome in [1], in [2], in assay [3], in [4], in assay [5] and in [6] was inactive. Besides, the outcome in [7], in assay [8], in assay [9] and in assay [10] was inactive.
For the compound `CCC(C)(C)C(=O)OC1=C(c2ccc(Cl)cc2Cl)C(=O)OC12CCCCC2`, the result in [1], in [3], in [4], in assay [6], in [7] and in assay [9] was inactive. Moreover, in [10], the result was inactive. Besides, the AC50 was 20 µM (active) in assay [2], 13.7 µM (active) in [5] and 25.7 µM (active) in [8].
For the compound `CNC(=O)Oc1cccc(N=CN(C)C)c1`, the result in assay [1], in assay [2], in assay [3], in [4], in [5] and in assay [6] was inactive. Besides, the result in assay [7], in assay [8], in assay [9] and in assay [10] was inactive.
For the compound `CNC(=O)Oc1ccccc1OC(C)C`, the result in [1], in assay [2], in [3], in [4], in assay [5] and in assay [6] was inactive. The outcome in assay [7], in assay [8], in [9] and in assay [10] was inactive.
With `Clc1ccccc1-c1nnc(-c2ccccc2Cl)nn1`, the result in [1], in assay [2], in assay [3], in assay [4], in assay [5] and in assay [6] was inactive. The result in assay [7], in [9] and in [10] was inactive.
Turning to `CCOC1Oc2ccc(OS(C)(=O)=O)cc2C1(C)C` (stereo not drawn), the result in [1], in assay [2], in assay [3], in assay [4], in assay [5] and in [6] was inactive. Further, the result in [7], in assay [8], in assay [9] and in [10] was inactive.
`O=C(NC(=O)c1c(F)cccc1F)Nc1ccc(OC(F)(F)C(F)OC(F)(F)F)c(Cl)c1` (stereo not drawn): the result in assay [1], in assay [2], in [3], in assay [4], in [5] and in assay [6] was inactive. In addition, the result in assay [7], in assay [8], in [9] and in assay [10] was inactive.
